Assays:
Test in all cases: DAPPL (digital affinity profiling via proximity ligation, sequencing); 10 mM Tris-HCl pH 7.5, 50 mM NaCl, 1 mM DTT, 4% glycerol, room temperature, 30 min; GST-TFs on glutathione beads, 16-mer random dsDNA library, 0.1% formaldehyde crosslink after washing; high values mean tight binding
FEV = biological target: T1, FEV (Homo sapiens, UniProt Q99581 1-238); settings: protein: recombinant; tags: N-terminal GST; dsDNA, one strand shown
T1 sequence: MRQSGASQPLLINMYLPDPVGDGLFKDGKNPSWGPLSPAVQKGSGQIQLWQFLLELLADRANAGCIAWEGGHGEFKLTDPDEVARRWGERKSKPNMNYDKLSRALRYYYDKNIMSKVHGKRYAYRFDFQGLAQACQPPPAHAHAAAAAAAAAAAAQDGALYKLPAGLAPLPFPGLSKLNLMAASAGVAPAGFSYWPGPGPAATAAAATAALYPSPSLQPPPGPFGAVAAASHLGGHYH
In short: (§1)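 Sequencing on an Illumina NextSeq500 followed washing, crosslinking with 0.1% formaldehyde, proximity ligation (BsaI/T4 ligase, 1 h, 37 °C) and PCR amplification of pools that had been incubated for 30 min at room temperature with 200 nmole of a random double-stranded 16-mer DNA library in Tris/NaCl/DTT/glycerol buffer. Each pool held DNA-barcoded human transcription factors, expressed in yeast as GST fusions and captured on glutathione beads, plus a tag-only sample. Binding signal is a hexamer's read frequency for a factor divided by its frequency in the tag-only sample.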

ETV5 = ETV5 (Homo sapiens, UniProt P41161 1-510); settings: protein: recombinant; tags: N-terminal GST; dsDNA, one strand shown
In short: as §1

HSF1 = HSF1 (Homo sapiens, UniProt Q00613 1-529); settings: protein: recombinant; tags: N-terminal GST; chain copies: 3; dsDNA, one strand shown
In short: as §1

SPIC = biological target: T2, SPIC (Homo sapiens, UniProt Q8N5J4 1-248); settings: protein: recombinant; tags: N-terminal GST; dsDNA, one strand shown
T2 sequence: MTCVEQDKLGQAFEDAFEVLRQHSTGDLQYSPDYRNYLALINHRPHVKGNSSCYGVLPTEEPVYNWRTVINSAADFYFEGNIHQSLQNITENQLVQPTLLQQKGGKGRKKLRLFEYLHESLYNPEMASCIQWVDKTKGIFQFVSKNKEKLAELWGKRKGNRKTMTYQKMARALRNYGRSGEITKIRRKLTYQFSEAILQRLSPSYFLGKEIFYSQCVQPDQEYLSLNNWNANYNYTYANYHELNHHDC
In short: as §1

ELF4 = ELF4 (Homo sapiens, UniProt Q99607 1-663); settings: protein: recombinant; tags: N-terminal GST; dsDNA, one strand shown
In short: as §1

ELK4 = biological target: T3, ELK4 (Homo sapiens, UniProt P28324-2 1-405); settings: protein: recombinant; tags: N-terminal GST; dsDNA, one strand shown
T3 sequence: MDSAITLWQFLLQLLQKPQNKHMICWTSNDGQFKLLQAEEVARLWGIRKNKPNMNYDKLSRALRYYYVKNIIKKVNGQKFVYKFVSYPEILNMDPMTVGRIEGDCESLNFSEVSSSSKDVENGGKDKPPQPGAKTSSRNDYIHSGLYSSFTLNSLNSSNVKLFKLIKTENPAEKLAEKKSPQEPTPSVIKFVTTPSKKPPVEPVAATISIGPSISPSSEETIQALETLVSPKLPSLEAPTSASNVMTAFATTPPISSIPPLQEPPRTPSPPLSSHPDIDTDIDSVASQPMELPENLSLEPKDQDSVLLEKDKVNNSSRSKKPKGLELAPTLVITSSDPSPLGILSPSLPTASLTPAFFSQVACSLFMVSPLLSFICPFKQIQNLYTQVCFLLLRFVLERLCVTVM
In short: as §1

ETV2 = biological target: T4, ETV2 (Homo sapiens, UniProt O00321 1-342); settings: protein: recombinant; tags: N-terminal GST; dsDNA, one strand shown
T4 sequence: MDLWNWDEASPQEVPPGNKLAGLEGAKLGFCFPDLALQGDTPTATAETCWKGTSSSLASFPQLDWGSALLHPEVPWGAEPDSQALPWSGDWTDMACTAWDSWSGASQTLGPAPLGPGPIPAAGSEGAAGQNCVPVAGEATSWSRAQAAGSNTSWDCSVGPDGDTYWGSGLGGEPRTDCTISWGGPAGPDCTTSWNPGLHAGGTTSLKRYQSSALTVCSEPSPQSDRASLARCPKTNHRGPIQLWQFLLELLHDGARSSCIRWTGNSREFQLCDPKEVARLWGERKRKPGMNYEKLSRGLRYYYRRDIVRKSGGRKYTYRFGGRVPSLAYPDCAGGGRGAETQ
In short: as §1

ELF3 = biological target: T5, ELF3 (Homo sapiens, UniProt P78545 1-371); settings: protein: recombinant; tags: N-terminal GST; dsDNA, one strand shown
T5 sequence: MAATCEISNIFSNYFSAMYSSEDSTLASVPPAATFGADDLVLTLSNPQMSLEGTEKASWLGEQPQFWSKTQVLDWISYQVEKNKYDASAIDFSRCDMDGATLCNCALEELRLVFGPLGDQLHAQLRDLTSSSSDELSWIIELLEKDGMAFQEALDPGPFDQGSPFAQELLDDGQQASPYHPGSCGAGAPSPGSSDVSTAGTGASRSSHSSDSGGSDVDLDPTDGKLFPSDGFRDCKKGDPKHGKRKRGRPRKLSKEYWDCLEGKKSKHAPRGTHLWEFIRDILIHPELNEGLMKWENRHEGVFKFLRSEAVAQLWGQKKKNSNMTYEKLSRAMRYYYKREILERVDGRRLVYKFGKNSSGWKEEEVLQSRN
In short: as §1

CRX = CRX (Homo sapiens, UniProt O43186 1-299); settings: protein: recombinant; tags: N-terminal GST; dsDNA, one strand shown
In short: as §1

ETV1 = ETV1 (Homo sapiens, UniProt P50549 1-477); settings: protein: recombinant; tags: N-terminal GST; dsDNA, one strand shown
In short: as §1

ERF = biological target: T6, ERF (Homo sapiens, UniProt P50548 1-548); settings: protein: recombinant; tags: N-terminal GST; dsDNA, one strand shown
T6 sequence: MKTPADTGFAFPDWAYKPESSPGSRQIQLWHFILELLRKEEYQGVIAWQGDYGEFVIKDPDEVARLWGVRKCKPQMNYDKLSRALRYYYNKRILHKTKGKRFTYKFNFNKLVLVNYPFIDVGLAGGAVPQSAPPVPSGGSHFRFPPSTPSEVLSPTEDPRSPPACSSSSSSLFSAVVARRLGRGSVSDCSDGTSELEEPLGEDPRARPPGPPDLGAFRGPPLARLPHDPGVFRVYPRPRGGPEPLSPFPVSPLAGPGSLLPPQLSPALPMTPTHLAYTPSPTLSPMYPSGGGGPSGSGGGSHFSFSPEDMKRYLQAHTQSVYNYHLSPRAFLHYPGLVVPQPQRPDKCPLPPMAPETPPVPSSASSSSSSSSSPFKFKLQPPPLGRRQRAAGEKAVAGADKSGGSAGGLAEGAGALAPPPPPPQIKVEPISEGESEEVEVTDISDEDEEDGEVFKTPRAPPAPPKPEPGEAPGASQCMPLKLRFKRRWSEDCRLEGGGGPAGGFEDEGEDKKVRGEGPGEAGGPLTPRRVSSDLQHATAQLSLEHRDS
In short: as §1

ETV3L = biological target: T7, ETV3L (Homo sapiens, UniProt Q6ZN32 1-361); settings: protein: recombinant; tags: N-terminal GST; dsDNA, one strand shown
T7 sequence: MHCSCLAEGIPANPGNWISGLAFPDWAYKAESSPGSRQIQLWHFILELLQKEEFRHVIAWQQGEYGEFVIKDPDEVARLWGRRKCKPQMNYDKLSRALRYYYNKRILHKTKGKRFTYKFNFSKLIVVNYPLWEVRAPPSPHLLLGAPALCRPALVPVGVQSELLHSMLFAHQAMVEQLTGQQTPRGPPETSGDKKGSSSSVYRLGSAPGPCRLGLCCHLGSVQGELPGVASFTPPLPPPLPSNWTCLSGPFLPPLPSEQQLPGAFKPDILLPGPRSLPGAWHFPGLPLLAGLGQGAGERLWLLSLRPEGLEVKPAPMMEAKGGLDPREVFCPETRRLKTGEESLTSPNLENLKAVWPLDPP
In short: as §1

ETS2 = biological target: T8, ETS2 (Homo sapiens, UniProt P15036 1-469); settings: protein: recombinant; tags: N-terminal GST; dsDNA, one strand shown
T8 sequence: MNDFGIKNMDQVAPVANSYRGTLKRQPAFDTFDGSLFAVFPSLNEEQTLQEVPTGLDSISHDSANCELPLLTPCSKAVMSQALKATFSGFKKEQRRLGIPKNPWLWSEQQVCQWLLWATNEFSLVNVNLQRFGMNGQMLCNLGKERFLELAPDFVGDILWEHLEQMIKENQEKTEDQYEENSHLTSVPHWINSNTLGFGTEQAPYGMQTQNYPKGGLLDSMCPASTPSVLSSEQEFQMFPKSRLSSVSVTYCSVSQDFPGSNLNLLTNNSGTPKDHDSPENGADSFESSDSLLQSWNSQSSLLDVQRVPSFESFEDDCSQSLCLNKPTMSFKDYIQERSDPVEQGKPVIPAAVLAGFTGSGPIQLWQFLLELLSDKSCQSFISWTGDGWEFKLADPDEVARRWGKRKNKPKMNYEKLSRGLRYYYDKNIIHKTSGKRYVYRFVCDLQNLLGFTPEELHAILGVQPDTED
In short: as §1

SPDEF = biological target: T9, SPDEF (Homo sapiens, UniProt O95238 1-335); settings: protein: recombinant; tags: N-terminal GST; dsDNA, one strand shown
T9 sequence: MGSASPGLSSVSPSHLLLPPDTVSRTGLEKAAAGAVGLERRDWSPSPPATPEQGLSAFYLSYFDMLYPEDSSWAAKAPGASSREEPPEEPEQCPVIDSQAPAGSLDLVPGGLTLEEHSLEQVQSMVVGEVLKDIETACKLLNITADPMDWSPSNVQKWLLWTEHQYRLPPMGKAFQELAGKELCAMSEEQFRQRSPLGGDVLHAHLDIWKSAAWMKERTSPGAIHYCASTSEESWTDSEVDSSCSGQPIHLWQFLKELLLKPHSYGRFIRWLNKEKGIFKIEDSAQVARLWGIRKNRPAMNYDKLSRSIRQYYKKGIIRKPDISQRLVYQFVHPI
In short: as §1

ETV7 = biological target: T10, ETV7 (Homo sapiens, UniProt Q9Y603 1-341); settings: protein: recombinant; tags: N-terminal GST; dsDNA, one strand shown
T10 sequence: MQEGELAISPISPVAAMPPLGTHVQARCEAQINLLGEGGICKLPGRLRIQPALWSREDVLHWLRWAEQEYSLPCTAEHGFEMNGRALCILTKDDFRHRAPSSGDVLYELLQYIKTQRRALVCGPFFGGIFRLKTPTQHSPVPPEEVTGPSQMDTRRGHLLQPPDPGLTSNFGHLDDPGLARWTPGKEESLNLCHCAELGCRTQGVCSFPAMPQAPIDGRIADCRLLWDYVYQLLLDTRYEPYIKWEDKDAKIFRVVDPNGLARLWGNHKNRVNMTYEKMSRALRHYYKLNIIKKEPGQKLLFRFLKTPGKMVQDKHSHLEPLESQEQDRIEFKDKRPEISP
In short: as §1

ELF5 = biological target: T11, ELF5 (Homo sapiens, UniProt Q9UKW6-2 1-255); settings: protein: recombinant; tags: N-terminal GST; dsDNA, one strand shown
T11 sequence: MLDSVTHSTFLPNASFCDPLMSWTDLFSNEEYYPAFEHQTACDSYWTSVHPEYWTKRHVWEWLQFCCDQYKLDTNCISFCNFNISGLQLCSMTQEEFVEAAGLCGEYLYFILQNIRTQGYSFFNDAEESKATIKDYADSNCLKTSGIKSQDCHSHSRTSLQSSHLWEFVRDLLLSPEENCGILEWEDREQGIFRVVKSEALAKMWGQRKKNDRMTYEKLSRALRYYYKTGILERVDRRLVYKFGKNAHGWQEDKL
In short: as §1

ETV3 = biological target: T12, ETV3 (Homo sapiens, UniProt P41162-2 1-143); settings: protein: recombinant; tags: N-terminal GST; dsDNA, one strand shown
T12 sequence: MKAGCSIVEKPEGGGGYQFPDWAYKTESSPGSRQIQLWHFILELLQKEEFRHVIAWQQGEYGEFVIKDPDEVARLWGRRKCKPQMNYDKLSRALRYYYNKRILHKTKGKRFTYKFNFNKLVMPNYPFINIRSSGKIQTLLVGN
In short: as §1

ETV6 = ETV6 (Homo sapiens, UniProt P41212 1-452); settings: protein: recombinant; tags: N-terminal GST; dsDNA, one strand shown
In short: as §1

Chain of ETV1 (P50549 whole entry): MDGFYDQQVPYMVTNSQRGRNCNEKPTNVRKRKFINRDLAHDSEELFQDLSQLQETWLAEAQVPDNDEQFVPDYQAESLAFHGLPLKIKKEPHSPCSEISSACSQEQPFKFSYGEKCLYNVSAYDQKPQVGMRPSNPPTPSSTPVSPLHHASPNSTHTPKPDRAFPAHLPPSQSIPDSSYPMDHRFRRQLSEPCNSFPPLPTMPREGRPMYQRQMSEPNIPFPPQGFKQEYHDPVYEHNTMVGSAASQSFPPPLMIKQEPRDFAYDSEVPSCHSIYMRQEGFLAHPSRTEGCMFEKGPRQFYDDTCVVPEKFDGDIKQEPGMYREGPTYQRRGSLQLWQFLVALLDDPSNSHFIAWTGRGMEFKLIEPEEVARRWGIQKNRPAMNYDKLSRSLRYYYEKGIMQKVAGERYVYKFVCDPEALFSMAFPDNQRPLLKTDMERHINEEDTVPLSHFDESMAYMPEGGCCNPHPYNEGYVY
Chain of CRX (O43186 whole entry): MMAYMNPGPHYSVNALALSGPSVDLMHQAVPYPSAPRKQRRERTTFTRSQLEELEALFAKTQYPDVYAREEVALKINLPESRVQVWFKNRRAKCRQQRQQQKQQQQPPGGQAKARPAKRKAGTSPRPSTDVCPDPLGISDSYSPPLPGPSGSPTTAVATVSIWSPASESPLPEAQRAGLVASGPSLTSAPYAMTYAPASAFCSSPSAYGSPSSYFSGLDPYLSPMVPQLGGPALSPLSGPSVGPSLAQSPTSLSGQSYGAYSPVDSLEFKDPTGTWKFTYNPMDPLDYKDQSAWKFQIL
Chain of ETV6 (P41212 whole entry): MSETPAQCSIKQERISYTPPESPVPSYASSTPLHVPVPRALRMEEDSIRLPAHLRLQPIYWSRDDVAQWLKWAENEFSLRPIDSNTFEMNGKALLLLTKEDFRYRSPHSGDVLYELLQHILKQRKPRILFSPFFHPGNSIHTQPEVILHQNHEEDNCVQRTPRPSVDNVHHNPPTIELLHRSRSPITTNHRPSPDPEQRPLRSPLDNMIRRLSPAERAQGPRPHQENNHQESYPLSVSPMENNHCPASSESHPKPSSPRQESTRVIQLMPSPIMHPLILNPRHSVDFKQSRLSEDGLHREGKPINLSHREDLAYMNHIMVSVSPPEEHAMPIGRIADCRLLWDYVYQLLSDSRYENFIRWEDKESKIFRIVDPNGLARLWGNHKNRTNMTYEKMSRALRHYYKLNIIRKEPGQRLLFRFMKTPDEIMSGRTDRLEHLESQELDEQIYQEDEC
Chain of HSF1 (Q00613 whole entry): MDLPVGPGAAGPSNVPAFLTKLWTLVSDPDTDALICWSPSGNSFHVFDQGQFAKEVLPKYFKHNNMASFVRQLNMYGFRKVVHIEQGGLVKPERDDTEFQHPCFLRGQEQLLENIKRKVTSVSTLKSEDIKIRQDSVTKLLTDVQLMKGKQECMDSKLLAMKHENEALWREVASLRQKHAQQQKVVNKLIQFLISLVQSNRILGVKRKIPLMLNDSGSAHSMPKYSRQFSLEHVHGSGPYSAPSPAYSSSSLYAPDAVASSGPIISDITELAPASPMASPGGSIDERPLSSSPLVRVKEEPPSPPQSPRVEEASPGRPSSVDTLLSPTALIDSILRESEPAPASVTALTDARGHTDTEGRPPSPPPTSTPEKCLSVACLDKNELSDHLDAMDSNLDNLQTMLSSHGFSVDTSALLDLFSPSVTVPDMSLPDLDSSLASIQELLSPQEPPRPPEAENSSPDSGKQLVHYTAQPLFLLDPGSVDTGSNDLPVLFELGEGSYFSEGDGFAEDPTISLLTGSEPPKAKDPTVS
Chain of ETV5 (P41161 whole entry): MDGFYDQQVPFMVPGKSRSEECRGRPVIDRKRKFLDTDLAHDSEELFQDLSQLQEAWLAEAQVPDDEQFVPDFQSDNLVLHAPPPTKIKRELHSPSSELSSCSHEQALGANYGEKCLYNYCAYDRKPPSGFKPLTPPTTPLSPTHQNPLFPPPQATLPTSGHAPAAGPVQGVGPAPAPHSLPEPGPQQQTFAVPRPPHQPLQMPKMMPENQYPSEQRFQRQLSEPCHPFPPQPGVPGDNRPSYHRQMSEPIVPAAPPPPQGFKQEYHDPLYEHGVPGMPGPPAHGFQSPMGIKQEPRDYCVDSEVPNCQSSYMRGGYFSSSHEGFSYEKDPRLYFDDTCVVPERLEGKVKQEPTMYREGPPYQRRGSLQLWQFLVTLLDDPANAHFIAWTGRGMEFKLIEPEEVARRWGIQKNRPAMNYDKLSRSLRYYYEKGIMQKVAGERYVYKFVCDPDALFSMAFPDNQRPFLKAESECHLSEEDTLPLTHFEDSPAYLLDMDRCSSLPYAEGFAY
Chain of ELF4 (Q99607 whole entry): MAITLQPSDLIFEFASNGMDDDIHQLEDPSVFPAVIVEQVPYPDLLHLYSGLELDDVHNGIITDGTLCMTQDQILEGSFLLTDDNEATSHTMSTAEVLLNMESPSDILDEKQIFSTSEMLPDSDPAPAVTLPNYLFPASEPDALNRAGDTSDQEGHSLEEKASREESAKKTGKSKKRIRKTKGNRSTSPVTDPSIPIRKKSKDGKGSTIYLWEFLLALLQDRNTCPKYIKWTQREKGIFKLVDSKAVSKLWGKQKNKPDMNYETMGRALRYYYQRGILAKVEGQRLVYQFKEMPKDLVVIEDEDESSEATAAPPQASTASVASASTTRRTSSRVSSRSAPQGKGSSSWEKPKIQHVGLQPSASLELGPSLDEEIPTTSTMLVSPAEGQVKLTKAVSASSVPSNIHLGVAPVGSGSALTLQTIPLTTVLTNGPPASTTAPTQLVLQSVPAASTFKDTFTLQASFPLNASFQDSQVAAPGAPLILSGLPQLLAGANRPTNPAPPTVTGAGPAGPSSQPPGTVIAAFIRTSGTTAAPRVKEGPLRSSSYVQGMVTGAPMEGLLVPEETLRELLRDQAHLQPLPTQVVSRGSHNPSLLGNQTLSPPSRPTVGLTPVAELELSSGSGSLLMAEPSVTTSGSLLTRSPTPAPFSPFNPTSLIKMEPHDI

Q: What does the source list for ATGTAA?
A: binding signal (FEV): 1.2 fold enrichment (6-mer frequency, TF over GST control); binding signal (ETV5): 1.24 fold enrichment (6-mer frequency, TF over GST control); binding signal (HSF1): 1.28 fold enrichment (6-mer frequency, TF over GST control); binding signal (SPIC): 1.17 fold enrichment (6-mer frequency, TF over GST control); binding signal (ELF4): 1.23 fold enrichment (6-mer frequency, TF over GST control); binding signal (ELK4): 1.28 fold enrichment (6-mer frequency, TF over GST control); binding signal (ETV2): 1.15 fold enrichment (6-mer frequency, TF over GST control); binding signal (ELF3): 1.39 fold enrichment (6-mer frequency, TF over GST control); binding signal (CRX): 1.41 fold enrichment (6-mer frequency, TF over GST control); binding signal (ETV1): 1.27 fold enrichment (6-mer frequency, TF over GST control); binding signal (ERF): 1.18 fold enrichment (6-mer frequency, TF over GST control); binding signal (ETV3L): 1.26 fold enrichment (6-mer frequency, TF over GST control); binding signal (ETS2): 1.37 fold enrichment (6-mer frequency, TF over GST control); binding signal (SPDEF): 1.32 fold enrichment (6-mer frequency, TF over GST control); binding signal (ETV7): 1.26 fold enrichment (6-mer frequency, TF over GST control); binding signal (ELF5): 1.3 fold enrichment (6-mer frequency, TF over GST control); binding signal (ETV3): 1.32 fold enrichment (6-mer frequency, TF over GST control); binding signal (ETV6): 1.3 fold enrichment (6-mer frequency, TF over GST control)

From article PMC7862700, “An all-to-all approach to the identification of sequence-specific readers for epigenetic DNA modifications on cytosine”
